The values that follow come from PubChem BioAssay AID1851 (National Center for Advancing Translational Sciences (NCATS), 2009).

As usually defined, the AC50 is the midpoint of the concentration-response curve, whichever way the signal moves.

Values joined by “and” are separate entries in the source; they are usually repeats but may differ in a detail not shown here. Identical values can stand only once. Among all 16,000 compounds or so, about 2,600 (16%) were called active. Not shown: some 20% with an inconclusive outcome. Calls come from the whole dose curve; as a rule, active = well fitted curve in the direction sought with a large enough effect; inconclusive = small, poorly fitted or top-dose-only effect, or effect the other way; inactive = no such curve, though single readings can be large or run the other way. Shown is part of a subset that was picked to be rich in actives. Where a structure was tested more than once in an assay, its records may differ in their call.
% is set by controls: 0 for no effect and ±100 for the full control effect.

The target of this assay is Cytochrome P450 2D6 (Homo sapiens) (UniProt P10635). The assay is described as follows: Cytochrome panel assay with activity outcomes. The note with it: recombinant CYP, pro-luciferin dealkylation, luminescence, p450-cyp2d6; series mostly up to 57.1 µM.
Cytochrome P450 2D6 (Homo sapiens), sequence (P10635 whole entry, looked up): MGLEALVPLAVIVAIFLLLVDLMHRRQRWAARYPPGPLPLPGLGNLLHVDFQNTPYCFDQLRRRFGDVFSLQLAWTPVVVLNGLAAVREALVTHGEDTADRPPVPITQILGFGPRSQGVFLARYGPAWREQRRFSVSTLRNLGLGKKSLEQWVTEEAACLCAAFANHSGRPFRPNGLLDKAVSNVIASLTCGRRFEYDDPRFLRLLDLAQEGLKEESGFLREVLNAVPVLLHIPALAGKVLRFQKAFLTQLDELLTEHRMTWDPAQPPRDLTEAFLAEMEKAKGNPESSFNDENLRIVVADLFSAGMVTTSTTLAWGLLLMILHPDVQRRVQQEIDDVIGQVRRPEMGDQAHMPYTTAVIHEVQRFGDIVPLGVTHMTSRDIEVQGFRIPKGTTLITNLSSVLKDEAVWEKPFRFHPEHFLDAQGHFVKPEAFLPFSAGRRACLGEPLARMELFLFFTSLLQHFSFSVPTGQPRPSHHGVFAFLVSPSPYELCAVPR
`CC(C)CC(=O)C[C@H](O)C(Cl)(Cl)Cl`: the activity, negative = inhibition was 2.83% [at 11.4 µM] (inactive). In the case of `CC[C@@H]1[C@@H]2C[C@H]3[C@H]4N(C)c5ccccc5[C@@]45C[C@@H]([C@@H]2[C@@H]5O)N3[C@H]1O`, the AC50 is 3.98 µM (active).

Regarding `C[C@]12N[C@@H](Cc3ccccc31)c1ccccc12`, the AC50 entry was “inactive and 79.4 nM (active) and 5.01 µM (active)”. `CCCN(CCC)CCc1c[nH]c2ccc(C(N)=O)cc12`: the AC50 was 39.8 µM (active). The same measure, in the same setting: as for `O=C(CCCN1CCC2(CC1)C(=O)NCN2c1ccccc1)c1ccc(F)cc1`, the figure is 2.51 µM (active) and 1 µM (active) and 1.58 µM (active). As for `COc1ccc(C2SCC(=O)Nc3c2c(C)nn3C2CCOC(C)(C)C2)cc1` (stereo not given), the AC50 result is “inactive”.

`CCCN[C@@H]1CCc2c(OC)cccc2[C@@H]1C`: the AC50 is 0.251 µM (active). Still for that read-out and setting: for `C=C(C)[C@H]1CC[C@]2(C(=O)O)CC[C@]3(C)[C@@H](CC[C@H]4[C@@]5(C)CC[C@@H](O)C(C)(C)[C@@H]5CC[C@@]43C)[C@H]12` the value was “inactive”; for `O=C(Nc1ccc(C(F)(F)F)cc1)c1cccn(Cc2ccc3c(c2)OC(F)(F)O3)c1=O`, “inactive”. The same measure, in the same setting: as for `CN1[C@@H]2CC[C@H]1CC(OC(=O)c1cc(Cl)cc(Cl)c1)C2` (stereo not given in full), the figure is 0.00794 µM (active); as for `CC(O)(CS(=O)(=O)c1cccc(C(F)(F)F)c1)C(=O)Nc1cccc(C(F)(F)F)c1` (stereo not given), “inactive”; as for `O[C@@H](c1cc(-c2ccccc2)nc2c1ccc1ccccc12)[C@@H]1CCCCN1`, 3.16 µM (active). The same measure, in the same setting: for `O=P(Nc1c(Cl)cccc1Cl)(c1ccccc1)c1nc2c(s1)CCCC2` (stereo not given) the value was “inactive”.

For `O=C(Nc1cccc(C(F)(F)F)c1)c1cccn(Cc2ccc3c(c2)OC(F)(F)O3)c1=O`, the AC50 result is “inactive”. For `N[C@@H](CP(=O)(O)O)C(=O)O`, the activity, negative = inhibition is -1.79% [at 11.4 µM] (inactive). With `c1cc(CN2CCCCC2)cc(OCCCNc2nc3ccccc3s2)c1`, the AC50 entry is “inactive”. Same read-out and setting: for `C[C@@H]1O[C@H](O[C@H]2C[C@@H](O)[C@@]3(CO)[C@H]4[C@@H](O)C[C@]5(C)[C@@H](C6=CC(=O)OC6)CC[C@]5(O)[C@H]4CC[C@]3(O)C2)[C@@H](O)[C@H](O)[C@@H]1O` the value was “inactive”; for `O=C(Oc1ccccc1)N1CCC2(CCCN(C(c3ccccc3)c3ccccc3)C2)CC1`, “inactive”. The same measure, in the same setting: for `Cc1nnc2ccc(-c3cccc(C(F)(F)F)c3)nn12` the value was “inactive”; for `COCCCNC(=S)NC1CC2CCCC(C1)N2Cc1cccs1` (stereo not given), 0.891 µM (active). The same measure, in the same setting: for `NC[C@@H](CC(=O)O)c1ccc(Cl)cc1` the value was “inactive”.

Regarding `CC[N@+]1(C)CCC[C@@H](OC(=O)C(O)(c2ccccc2)c2ccccc2)C1`, the half-maximal activity concentration (AC50) is 5.01 µM (active). For `C[N+]1(C)CCO[C@](O)(c2ccc(-c3ccc([C@]4(O)C[N+](C)(C)CCO4)cc3)cc2)C1`, the AC50 result is “inactive”. As to `CCC12CN3CC(CC)(CN(C1)C3c1cccnc1)C2=O` (stereo not given), the AC50 entry is “inactive”.

Regarding `CCn1cc(C(=O)O)c(=O)c2cc3c(cc21)OCO3`, the AC50 result was “inactive”. On the same count and under the same terms, for `NCC#Cc1ccccc1` the value was “inactive”; for `CN(C)Cc1c[nH]c2ccccc12`, 0.158 µM (active). Still for that read-out and setting: for `CCN(CC)c1ncnc2c1ncn2[C@@H]1O[C@@H](COP(=O)(O)OP(=O)(O)C(Br)(Br)P(=O)(O)O)[C@H](O)[C@H]1O` the value was 0.631 µM (active).

Regarding `N[C@@]1(C(=O)O)CC[C@H](C(=O)O)C1`, the AC50 entry is “inactive”. As for `N[C@@H]1C=CC=C(C(=O)O)C1`, the AC50 result was “inactive”. For `O=c1c2ccccc2c2ccccc2c(=O)n1-c1cc2c3ccccc3ccc2c2ccccc12`, the activity, negative = inhibition is 2.85% [at 11.4 µM] (inactive). `C[C@]12CC[C@H](O)C[C@@H]1CC[C@H]1[C@H]2CC[C@]2(C)[C@H](C(=O)CO)CC[C@@H]12`: the AC50 entry is “inactive”. Consider `c1ccc2nc(N3CCNCC3)ccc2c1`, for which the AC50 entry was “inactive”. Same read-out and setting: as for `NC(N)=NC(=O)c1nc(Cl)c(N)nc1N`, the entry is “inactive”.

For `O=C(O)[C@H]1C[C@@H]1[C@H](NP(=O)(c1ccccc1)c1ccccc1)c1ccccc1`, the AC50 result is “inactive”. Still for that read-out and setting: as for `c1csc(CN2CCCC3(CCNCC3)C2)n1`, the entry is “inactive”. `C[C@@]12CC[C@@H]3[C@@H](CC[C@H]4C[C@@H](O)CC[C@]43C)[C@H]1CC[C@@H]2c1cc(C(F)(F)F)n[nH]1`: the activity, negative = inhibition is -7.84% [at 11.4 µM] (inactive). Take `N#Cc1ccc(CN2CC[C@@]3(CCCN(C(=O)Oc4ccccc4)C3)C2)cc1`: the AC50 was 3.16 µM (active). For the compound `CC[C@@]1(O)C(=O)OCc2c1cc1n(c2=O)Cc2cc3ccccc3nc2-1`, the AC50 result was “inactive”. On to `COc1ccc(C(=O)OC2C[C@H]3CC[C@@H](C2)N3C)cc1OC` (stereo not given in full), for which the half-maximal activity concentration (AC50) is 1 µM (active). As for `c1cncc(CNCCN2CCNCC2)c1`, the activity, negative = inhibition was -5.64% [at 11.4 µM] (inactive). For `C[C@@]12CC[C@H]3[C@@H](CC[C@@H]4C[C@H]5S[C@H]5C[C@]43C)[C@H]1CC[C@H]2O`, the AC50 entry is “inactive”. The same measure, in the same setting: as for `C=C1[C@@H]2CC[C@H]3[C@@]4(C)C[C@@H](O[C@@H]5O[C@H](CO)[C@H](OS(=O)(=O)O)[C@@H](OS(=O)(=O)O)[C@@H]5OC(=O)CC(C)C)C[C@@H](C(=O)O)[C@H]4CC[C@@]3(C2)[C@H]1O`, the entry is “inactive”; as for `COc1cc([C@@H](O)CN)ccc1O`, “inactive”. The same measure, in the same setting: as for `CN(C)C(=O)Oc1ccc[n+](C)c1`, the entry is “inactive”; as for `CNC[C@H](O)c1ccc(O)cc1`, “inactive”; as for `O=C(/C=C\c1ccc(Cl)cc1)N[C@@]12CCC(=O)[C@@H]3Oc4c(O)ccc5c4[C@@]31CCN(CC1CC1)[C@@H]2C5`, 5.01 µM (active). As for `NC(N)=NCCC[C@H](N)C(=O)O`, the AC50 result is “inactive”. In the case of `C[C@]1(O)CC[C@H]2[C@@H]3[C@@H](O)CC4=CC(=O)CC[C@@]4(C)[C@H]3CC[C@]21C`, the activity, negative = inhibition was 10.5% [at 11.4 µM] (inactive). Same read-out and setting: as for `COc1cc([C@H]2c3cc4c(cc3[C@@H](O)[C@@H]3COC(=O)[C@H]23)OCO4)cc(OC)c1OC`, the figure is -7.23% [at 25.6 µM] (inactive).
